Where “and” joins values, the source holds several entries; their conditions need not be identical. Equal values may be shown once. Inconclusive results are not listed. Calls of active or inactive are those of the source. Unless noted, the call rests on the fitted dose curve; in most records, active means well fitted curve in the direction sought with a large enough effect in the repeat runs; inconclusive means weak or mixed curves; inactive means no such curve, though single readings can be large; an effect the other way counts as inactive or inconclusive.
Assays:
[1] = qHTS assay for small molecule agonists of the p53 signaling pathway (AID 651631; calls by dose curve; further: nearly all actives have a fitted effect of over 15% in size)
How it was run: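 HCT-116 cells carrying a stable p53 response element–beta-lactamase reporter were plated, rested 5 h at 37 °C, then exposed to compound in DMSO for 16 h at 37 °C; reporter activity was read as FRET substrate fluorescence after 2 h at room temperature.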

[2] = qHTS assay for small molecules that induce genotoxicity in human embryonic kidney cells expressing luciferase-tagged ATAD5 (AID 651632); further: nearly all actives have a fitted effect of over 15% in size
How it was run: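 Luminescent reporter readout, HEK293T ATAD5-luc line: 16 hr drug exposure (37C, 5% CO2) followed by Amplite, 30 min RT.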

[3] = qHTS assay for small molecule agonists of the p53 signaling pathway - cell viability (AID 651633; calls by dose curve; further: series mostly up to about 83 µM; nearly all actives have a fitted effect of over 30% in size)
How it was run: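 p53RE-bla cells, seeded at 4,000 per well and rested 5 h at 37 C/5% CO2, received compounds in DMSO for 16 h at 37 C. CellTiter-Glo was then added, and luminescence was read after 30 min at room temperature to gauge cytotoxicity.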

[4] = qHTS assay for small molecule disruptors of the mitochondrial membrane potential - cell viability (AID 720634; calls by dose curve; further: nearly all actives have a fitted effect of over 20% in size; further: potency means the concentration at half of the fitted maximal effect)
How it was run: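 HepG2, 1 hr compound, 37 C. ATP luminescence via CellTiter-Glo, 30 min RT, same well as m-MPI.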

[5] = qHTS assay for small molecule disruptors of the mitochondrial membrane potential (AID 720635); further: potency means the concentration at half of the fitted maximal effect
How it was run: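 HepG2 cells (2,000/well) attached overnight at 37C, then took compound for 1 hr at 37C, 5% CO2. Mito-MPS dye was added for 30 min; fluorescence was read at 490/535 nm (monomers) and 540/590 nm (aggregates).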

[6] = qHTS assay to test for compound auto fluorescence at 590 nm (red) in HepG2 cells (AID 720674)
How it was run: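 Rose Bengal sodium served as the red fluorophore standard. HepG2 monolayers (overnight attachment, MEM with 10% FBS) were exposed to test compounds for 1 hr at 37 C and read at Ex 540/Em 590 nm.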

[7] = qHTS assay to test for compound auto fluorescence at 535 nm (green) in HepG2 cells (AID 720675)
[8] = qHTS assay to test for compound auto fluorescence at 460 nm (blue) in HEK293 cells (AID 720678)
How it was run: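 Cells were seeded and left to adhere for 4-5 hr at 37C. Compounds were then pin-transferred. After an overnight incubation at 37C under 5% CO2, intrinsic fluorescence at 405/460 nm was measured and referenced to triamterene.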

[9] = qHTS assay to test for compound auto fluorescence at 535 nm (green) in HEK293 cells (AID 720680)
[10] = qHTS assay to test for compound auto fluorescence at 460 nm (blue) in HEK293 cell free culture (AID 720681)
How it was run: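 Test compounds were pinned into cell-free culture medium (DMEM with 10% FBS) and fluorescence was read directly at Ex/Em 405/460 nm. Signals were expressed as fluorescence equivalents of triamterene, with DMSO vehicle as control.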

[11] = qHTS assay to test for compound auto fluorescence at 535 nm (green) in HEK293 cell free culture (AID 720682)
How it was run: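 Read-out: 485/535 nm fluorescence intensity, calibrated against fluorescein. Medium only (DMEM + 10% FBS, no cells); test compound or DMSO vehicle added by pintool before plate reading.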

[12] = qHTS assay to test for compound auto fluorescence at 590 nm (red) in HEK293 cell free culture (AID 720683)
How it was run: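 Tox21 10K library compounds were pinned into cell-free DMEM with 10% FBS and fluorescence was read at excitation 540 nm. Activity is expressed as Rose Bengal sodium equivalency.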

[13] = qHTS assay to test for compound auto fluorescence at 590 nm (red) in HepG2 cell free culture (AID 720684)
How it was run: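 Red fluorescence (540 nm excitation, 590 nm emission) was measured after compound transfer into cell-free MEM supplemented with 10% FBS. Values are equivalencies against Rose Bengal sodium.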

[14] = qHTS assay to test for compound auto fluorescence at 460 nm (blue) in HepG2 cell free culture (AID 720685)
How it was run: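 Compound (23 nL) or DMSO pinned into cell-free MEM with 10% FBS; blue fluorescence read at 405/460 nm excitation/emission, expressed as auto-fluorescence equivalency to triamterene.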

[15] = qHTS assay to test for compound auto fluorescence at 535 nm (green) in HepG2 cell free culture (AID 720686)
[16] = qHTS assay to test for compound auto fluorescence at 460 nm (blue) in HepG2 cells (AID 720687)
How it was run: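 Cells (2,000/well in MEM with 10% FBS) attached overnight at 37 C, then were exposed to compound or DMSO for 1 hr at 37 C, 5% CO2. Fluorescence read at Ex/Em 405/460 nm, expressed as triamterene-equivalent signal.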

[17] = biological target: Glucocorticoid receptor (Homo sapiens) (UniProt P04150); test: qHTS assay to identify small molecule agonists of the glucocorticoid receptor (GR) signaling pathway (AID 720691; active means well fitted activation curve with a large enough effect in the signal ratio in the repeat runs, not every such curve was filed as active; the % refers to the signal ratio)
How it was run: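 qHTS in GR-bla HeLa cells: 4 h settling at 37 C/5% CO2, 18 h compound incubation at 37 C, 2 h LiveBLAzer B/G FRET substrate at room temperature, fluorescence intensity measured.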

[18] = qHTS assay for small molecules that induce genotoxicity in human embryonic kidney cells expressing luciferase-tagged ATAD5 - cell viability (AID 651634; calls by dose curve; further: nearly all actives have a fitted effect of over 25% in size)
How it was run: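 Viability read: CellTiter-Fluor fluorescence, 30 min at 37C. Cells: HEK293T, luciferase-tagged ATAD5. Exposure: 15.5 hr, 37C, 5% CO2, compound or DMSO vehicle.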

[19] = qHTS assay to test for compound auto fluorescence at 590 nm (red) in HEK293 cells (AID 720679)
How it was run: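 Each well held 2,000 HEK293 cells in medium containing 10% dialyzed FBS. Following 4-5 hr attachment at 37C, 23 nL test compound or DMSO was added; plates sat overnight, and red fluorescence (540/590nm) was recorded.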

[20] = biological target: Glucocorticoid receptor (Homo sapiens) (UniProt P04150); test: qHTS assay to identify small molecule antagonists of the glucocorticoid receptor (GR) signaling pathway (AID 720692; active means well fitted inhibition curve with a large enough effect in the signal ratio in the repeat runs, not every such curve was filed as active; the % refers to the signal ratio; further: potency means the concentration at half of the fitted maximal effect)
How it was run: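 Inhibition of glucocorticoid signalling is measured in HeLa cells with a GRE-controlled beta-lactamase reporter; cells are co-treated with compound and 5 nM dexamethasone (final) for 18 h before FRET substrate readout.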

Measured: Potency

Chain of Glucocorticoid receptor (Homo sapiens) (P04150 whole entry, looked up): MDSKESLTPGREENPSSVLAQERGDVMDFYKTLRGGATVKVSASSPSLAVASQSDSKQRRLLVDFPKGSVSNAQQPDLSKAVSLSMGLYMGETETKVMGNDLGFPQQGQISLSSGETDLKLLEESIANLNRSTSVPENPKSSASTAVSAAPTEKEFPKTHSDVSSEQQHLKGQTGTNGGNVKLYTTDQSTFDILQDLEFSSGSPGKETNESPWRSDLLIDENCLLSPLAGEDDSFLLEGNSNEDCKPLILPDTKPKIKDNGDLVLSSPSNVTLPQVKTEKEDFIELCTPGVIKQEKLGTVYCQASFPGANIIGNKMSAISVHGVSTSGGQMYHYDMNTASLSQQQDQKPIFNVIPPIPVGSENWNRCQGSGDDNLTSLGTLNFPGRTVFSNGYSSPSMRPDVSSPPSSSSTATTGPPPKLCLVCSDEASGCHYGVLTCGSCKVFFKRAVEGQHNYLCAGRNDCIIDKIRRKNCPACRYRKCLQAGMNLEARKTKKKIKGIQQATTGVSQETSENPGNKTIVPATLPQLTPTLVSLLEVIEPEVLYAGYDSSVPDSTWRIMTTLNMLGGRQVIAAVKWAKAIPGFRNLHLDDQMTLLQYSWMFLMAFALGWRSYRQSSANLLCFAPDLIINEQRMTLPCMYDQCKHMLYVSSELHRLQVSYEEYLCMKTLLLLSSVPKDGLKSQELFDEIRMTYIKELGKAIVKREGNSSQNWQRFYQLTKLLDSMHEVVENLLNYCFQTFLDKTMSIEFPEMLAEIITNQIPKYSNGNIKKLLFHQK

CCCSC(=O)N(CCC)CCC
not listed: [18] | [19] | [20]
inactive: all other assays above

CCN(CC)c1nc(C)cc(OP(=S)(OC)OC)n1
not listed: [4] | [5]
inactive: all other assays above

CCOP(=S)(OCC)Oc1cc(-c2ccccc2)on1
not listed: [4] | [5] | [19]
inactive: all other assays above

CCCCOC(=O)[C@@H](C)Oc1ccc(Oc2ccc(C#N)cc2F)cc1
not listed: [4] | [5] | [20]
inactive: all other assays above

OC(c1ccc(F)cc1)(c1cncnc1)c1ccccc1Cl (stereo not given)
not listed: [14] | [17] | [18] | [19] | [20]
inactive: all other assays above

COCC(=O)N(c1c(C)cccc1C)N1CCOC1=O
not listed: [8] | [14] | [17] | [18] | [20]
inactive: all other assays above

Cc1cccc(C#N)c1
not listed: [5] | [14] | [17] | [18] | [19]
inactive: all other assays above

C[C@H]1CCC[C@H](O)CCCCCc2cc(O)cc(O)c2C(=O)O1
active: [4] 26.6 µM | [5] 9.44 µM and 6.91 µM | [20] 21.3 µM and 39.2 µM
not listed: [8] | [18]
inactive: all other assays above

CCCCOC(=O)c1ccccc1C(=O)O
not listed: [5] | [8] | [14] | [17] | [18] | [20]
inactive: all other assays above

CNC(=O)Oc1ccccc1C1OCCO1
not listed: [5] | [8] | [17]
inactive: all other assays above

COc1ccc(C(=O)N2CCCC2=O)cc1
not listed: [4] | [5] | [18]
inactive: all other assays above

CCCSC(=O)Cl
not listed: [14] | [18]
inactive: all other assays above

CC1=NNC(=O)N(/N=C/c2cccnc2)C1
not listed: [16] | [17] | [18] | [20]
inactive: all other assays above

CCOC(=O)CP(=O)(OCC)OCC
not listed: [2] | [5] | [17] | [20]
inactive: all other assays above

COC(=O)c1c(C(F)F)nc(C(F)(F)F)c(C2=NCCS2)c1CC(C)C
not listed: [2] | [4] | [5] | [16] | [17] | [20]
inactive: all other assays above

O=[N+]([O-])c1ccc(CBr)cc1
not listed: [2] | [5] | [8] | [14] | [18]
inactive: all other assays above

COC(=O)COc1ccc(Cl)cc1Cl
not listed: [2] | [5] | [14] | [17] | [18] | [20]
inactive: all other assays above

CSc1ccc(C(=O)C(C)(C)N2CCOCC2)cc1
not listed: [2] | [5] | [14] | [17] | [20]
inactive: all other assays above

COc1cc(OC)nc(Sc2cccc(Cl)c2C(=O)O)n1
not listed: [2]
inactive: all other assays above

CC(=O)Nc1cc([As](=O)(O)O)ccc1O
not listed: [2] | [11] | [16]
inactive: all other assays above

CCOC(=O)N(C)C(=O)CSP(=S)(OCC)OCC
not listed: [2] | [5] | [17]
inactive: all other assays above

O=c1oc2ccccc2c(O)c1C1CCCc2ccccc21 (stereo not given)
active: [5] 13.7 µM
not listed: [2] | [4] | [11] | [14] | [17]
inactive: all other assays above

OC(Cn1cncn1)(c1ccc(F)cc1)c1ccccc1F (stereo not given)
not listed: [2] | [17] | [20]
inactive: all other assays above

O=[N+]([O-])c1cccc2cccnc12
not listed: [2] | [5] | [14] | [18]
inactive: all other assays above

C[N+](=O)[O-]
not listed: [2] | [11] | [20]
inactive: all other assays above

C=CC1CC=CCC1 (stereo not given)
not listed: [2] | [5]
inactive: all other assays above

NC1=NC(=O)C(c2ccccc2)O1 (stereo not given)
not listed: [2]
inactive: all other assays above

O=[N+]([O-])c1ccc2c3c(cccc13)CC2
active: [5] 24.3 µM
not listed: [2] | [17] | [20]
inactive: all other assays above
